The record followed here is paper PMC7862700, “An all-to-all approach to the identification of sequence-specific readers for epigenetic DNA modifications on cytosine”.

Assay in all cases: DAPPL (digital affinity profiling via proximity ligation, sequencing); 10 mM Tris-HCl pH 7.5, 50 mM NaCl, 1 mM DTT, 4% glycerol, room temperature, 30 min; GST-TFs on glutathione beads, 16-mer random dsDNA library, 0.1% formaldehyde crosslink after washing; high values mean tight binding
Details in all cases: protein: recombinant; tags: N-terminal GST; dsDNA, one strand shown

In one experiment the target is T1, FLI1 (Homo sapiens, UniProt Q01543 1-452).
T1 sequence: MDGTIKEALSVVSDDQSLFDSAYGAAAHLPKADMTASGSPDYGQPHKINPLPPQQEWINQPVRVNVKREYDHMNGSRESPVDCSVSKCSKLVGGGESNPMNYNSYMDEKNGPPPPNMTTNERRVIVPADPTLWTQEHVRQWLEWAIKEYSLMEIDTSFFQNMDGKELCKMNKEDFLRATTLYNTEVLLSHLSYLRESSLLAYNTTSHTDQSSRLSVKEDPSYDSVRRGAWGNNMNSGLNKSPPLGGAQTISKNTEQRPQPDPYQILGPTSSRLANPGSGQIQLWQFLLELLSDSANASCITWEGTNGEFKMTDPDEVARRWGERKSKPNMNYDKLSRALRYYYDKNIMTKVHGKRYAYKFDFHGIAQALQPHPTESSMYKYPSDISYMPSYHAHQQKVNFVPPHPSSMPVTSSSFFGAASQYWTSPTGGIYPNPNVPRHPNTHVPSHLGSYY
A digest of the protocol:
(§1)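 Beads coated with glutathione captured GST-fused human transcription factors that had been expressed in yeast, and the factors were then given DNA barcodes and pooled with a tag-only sample. The pools were incubated with 200 nmole of a random double-stranded 16-mer DNA library in Tris/NaCl/DTT/glycerol buffer for 30 min at room temperature, washed, crosslinked with 0.1% formaldehyde and proximity-ligated with BsaI/T4 ligase at 37 °C for 1 h. PCR amplification and Illumina NextSeq500 sequencing came last. Binding signal is each hexamer's read frequency for a factor divided by its frequency for the tag-only sample.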

For a further experiment, the target named is T2, ELK1 (Homo sapiens, UniProt P19419 1-428).
T2 sequence: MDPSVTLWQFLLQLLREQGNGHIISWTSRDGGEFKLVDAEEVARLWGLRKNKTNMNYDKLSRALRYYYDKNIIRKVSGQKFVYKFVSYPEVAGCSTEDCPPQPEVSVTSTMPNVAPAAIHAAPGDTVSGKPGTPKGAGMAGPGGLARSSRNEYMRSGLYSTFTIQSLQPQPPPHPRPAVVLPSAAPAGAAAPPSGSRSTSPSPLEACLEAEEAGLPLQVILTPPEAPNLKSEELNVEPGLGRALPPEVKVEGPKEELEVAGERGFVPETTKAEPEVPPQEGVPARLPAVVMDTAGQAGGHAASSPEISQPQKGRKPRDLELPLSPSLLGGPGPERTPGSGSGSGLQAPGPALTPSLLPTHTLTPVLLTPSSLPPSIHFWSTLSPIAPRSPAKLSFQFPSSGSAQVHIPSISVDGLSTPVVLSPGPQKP
In short, it runs like this:
as §1

A further experiment deals with T3, GABPA (Homo sapiens, UniProt Q06546 1-454).
T3 sequence: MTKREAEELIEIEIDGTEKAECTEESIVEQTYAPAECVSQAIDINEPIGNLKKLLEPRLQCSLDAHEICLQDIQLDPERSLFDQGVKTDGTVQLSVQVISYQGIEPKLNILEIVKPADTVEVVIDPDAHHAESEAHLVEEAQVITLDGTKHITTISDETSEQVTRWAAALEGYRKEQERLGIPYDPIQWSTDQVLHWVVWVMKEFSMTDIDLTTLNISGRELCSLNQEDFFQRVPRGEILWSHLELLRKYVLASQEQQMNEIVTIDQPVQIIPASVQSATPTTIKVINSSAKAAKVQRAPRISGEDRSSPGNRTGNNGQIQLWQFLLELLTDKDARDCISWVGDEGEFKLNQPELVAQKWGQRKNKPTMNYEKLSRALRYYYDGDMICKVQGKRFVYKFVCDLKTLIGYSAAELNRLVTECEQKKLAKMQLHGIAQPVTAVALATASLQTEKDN
A digest of the protocol:
as §1

The next experiment addresses T4, ERG (Homo sapiens, UniProt P11308 1-479).
T4 sequence: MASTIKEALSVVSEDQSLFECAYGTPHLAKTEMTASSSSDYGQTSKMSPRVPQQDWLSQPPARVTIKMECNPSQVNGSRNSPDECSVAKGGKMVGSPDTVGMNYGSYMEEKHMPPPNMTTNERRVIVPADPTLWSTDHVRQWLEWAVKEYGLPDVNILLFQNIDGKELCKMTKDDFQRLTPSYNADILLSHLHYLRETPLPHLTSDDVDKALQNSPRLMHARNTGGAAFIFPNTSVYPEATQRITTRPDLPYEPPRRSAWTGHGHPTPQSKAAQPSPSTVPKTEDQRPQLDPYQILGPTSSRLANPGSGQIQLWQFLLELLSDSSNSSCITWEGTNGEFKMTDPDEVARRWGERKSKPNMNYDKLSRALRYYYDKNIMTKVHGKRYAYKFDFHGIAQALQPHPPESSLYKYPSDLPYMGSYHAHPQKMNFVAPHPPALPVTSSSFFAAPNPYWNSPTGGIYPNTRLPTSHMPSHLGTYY
A digest of the protocol:
as §1

A further experiment deals with ELF1 (Homo sapiens, UniProt P32519 1-619). In short, it runs like this: as §1
For the next experiment, the target named is T5, EHF (Homo sapiens, UniProt Q9NZC4 1-300).
T5 sequence: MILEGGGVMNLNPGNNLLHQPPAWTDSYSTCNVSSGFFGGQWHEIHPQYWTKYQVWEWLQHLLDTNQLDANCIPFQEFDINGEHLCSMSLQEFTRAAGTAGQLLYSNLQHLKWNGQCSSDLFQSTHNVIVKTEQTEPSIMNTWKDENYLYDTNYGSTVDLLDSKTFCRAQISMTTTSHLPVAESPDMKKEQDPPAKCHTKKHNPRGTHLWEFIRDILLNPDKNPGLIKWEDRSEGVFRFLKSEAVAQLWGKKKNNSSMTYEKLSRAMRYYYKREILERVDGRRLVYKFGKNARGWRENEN
In short, it runs like this:
as §1

A further experiment has as its target SPI1 (Homo sapiens, UniProt P17947 1-270). In short, it runs like this: as §1
Another experiment deals with SPIB (Homo sapiens, UniProt Q01892 1-262). In short, it runs like this: as §1
A further experiment concerns the target T6, ELK3 (Homo sapiens, UniProt P41970 1-407).
T6 sequence: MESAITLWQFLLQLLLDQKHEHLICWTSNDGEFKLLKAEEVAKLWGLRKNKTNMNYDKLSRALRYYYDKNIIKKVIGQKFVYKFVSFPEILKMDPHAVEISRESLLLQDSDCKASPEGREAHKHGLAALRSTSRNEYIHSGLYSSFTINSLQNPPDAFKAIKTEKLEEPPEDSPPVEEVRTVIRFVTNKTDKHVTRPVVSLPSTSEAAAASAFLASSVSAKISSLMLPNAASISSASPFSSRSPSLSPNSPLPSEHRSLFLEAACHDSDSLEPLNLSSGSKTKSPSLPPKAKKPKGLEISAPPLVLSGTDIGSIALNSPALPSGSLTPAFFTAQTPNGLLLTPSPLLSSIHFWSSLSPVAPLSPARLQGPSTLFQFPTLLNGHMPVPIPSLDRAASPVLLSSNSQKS
A digest of the protocol:
as §1

Another experiment deals with T7, FEV (Homo sapiens, UniProt Q99581 1-238).
T7 sequence: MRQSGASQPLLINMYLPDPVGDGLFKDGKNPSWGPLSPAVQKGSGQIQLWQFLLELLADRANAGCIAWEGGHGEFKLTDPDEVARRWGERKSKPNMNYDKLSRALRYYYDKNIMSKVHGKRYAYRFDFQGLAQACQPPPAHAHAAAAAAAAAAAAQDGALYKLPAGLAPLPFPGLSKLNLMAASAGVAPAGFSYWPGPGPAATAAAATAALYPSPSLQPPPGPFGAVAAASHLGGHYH
A digest of the protocol: as §1

A further experiment deals with ETV5 (Homo sapiens, UniProt P41161 1-510). A digest of the protocol:
as §1

The next experiment has as its target ELF4 (Homo sapiens, UniProt Q99607 1-663). A digest of the protocol:
as §1

The next experiment concerns the target ETV1 (Homo sapiens, UniProt P50549 1-477). A digest of the protocol:
as §1

For the next experiment, the target named is T8, ERF (Homo sapiens, UniProt P50548 1-548).
T8 sequence: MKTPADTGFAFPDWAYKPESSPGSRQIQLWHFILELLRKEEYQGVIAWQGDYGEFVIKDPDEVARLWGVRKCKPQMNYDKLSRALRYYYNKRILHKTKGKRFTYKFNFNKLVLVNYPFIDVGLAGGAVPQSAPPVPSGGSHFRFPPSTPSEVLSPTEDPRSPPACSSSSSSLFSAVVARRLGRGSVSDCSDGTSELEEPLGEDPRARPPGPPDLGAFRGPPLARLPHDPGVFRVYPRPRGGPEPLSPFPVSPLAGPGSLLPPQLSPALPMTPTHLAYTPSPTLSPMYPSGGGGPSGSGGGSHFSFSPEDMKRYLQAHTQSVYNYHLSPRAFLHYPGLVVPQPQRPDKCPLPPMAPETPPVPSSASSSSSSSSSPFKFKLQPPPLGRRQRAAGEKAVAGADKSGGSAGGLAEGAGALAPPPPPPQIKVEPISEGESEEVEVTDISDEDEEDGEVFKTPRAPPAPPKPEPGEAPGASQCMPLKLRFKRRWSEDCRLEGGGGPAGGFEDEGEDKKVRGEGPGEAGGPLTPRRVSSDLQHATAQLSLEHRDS
A digest of the protocol: as §1

In another experiment the target is T9, ETV3L (Homo sapiens, UniProt Q6ZN32 1-361).
T9 sequence: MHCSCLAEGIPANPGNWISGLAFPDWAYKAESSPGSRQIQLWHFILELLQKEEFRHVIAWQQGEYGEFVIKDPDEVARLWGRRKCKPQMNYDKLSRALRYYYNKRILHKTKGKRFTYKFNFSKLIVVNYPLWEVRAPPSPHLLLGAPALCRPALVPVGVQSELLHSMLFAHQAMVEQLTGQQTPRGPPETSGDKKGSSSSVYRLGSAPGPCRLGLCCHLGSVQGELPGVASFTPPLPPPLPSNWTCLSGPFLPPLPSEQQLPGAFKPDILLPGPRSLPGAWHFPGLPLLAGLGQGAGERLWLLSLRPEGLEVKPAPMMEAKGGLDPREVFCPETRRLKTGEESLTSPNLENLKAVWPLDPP
A digest of the protocol:
as §1

Another experiment concerns the target T10, ETS2 (Homo sapiens, UniProt P15036 1-469).
T10 sequence: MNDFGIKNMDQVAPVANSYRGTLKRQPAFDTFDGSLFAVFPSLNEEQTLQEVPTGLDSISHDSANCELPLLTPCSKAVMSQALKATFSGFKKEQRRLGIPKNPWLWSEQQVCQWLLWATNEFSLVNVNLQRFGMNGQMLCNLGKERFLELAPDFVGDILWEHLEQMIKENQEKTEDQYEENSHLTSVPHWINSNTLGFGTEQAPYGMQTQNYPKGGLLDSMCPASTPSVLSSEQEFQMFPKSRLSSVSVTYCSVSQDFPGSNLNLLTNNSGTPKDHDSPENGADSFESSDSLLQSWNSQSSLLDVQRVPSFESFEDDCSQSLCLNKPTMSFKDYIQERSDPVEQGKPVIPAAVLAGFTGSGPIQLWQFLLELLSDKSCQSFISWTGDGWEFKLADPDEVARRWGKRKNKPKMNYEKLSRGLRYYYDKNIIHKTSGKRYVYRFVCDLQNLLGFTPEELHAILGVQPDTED
In short, it runs like this:
as §1

The target of a further experiment is T11, ELF5 (Homo sapiens, UniProt Q9UKW6-2 1-255).
T11 sequence: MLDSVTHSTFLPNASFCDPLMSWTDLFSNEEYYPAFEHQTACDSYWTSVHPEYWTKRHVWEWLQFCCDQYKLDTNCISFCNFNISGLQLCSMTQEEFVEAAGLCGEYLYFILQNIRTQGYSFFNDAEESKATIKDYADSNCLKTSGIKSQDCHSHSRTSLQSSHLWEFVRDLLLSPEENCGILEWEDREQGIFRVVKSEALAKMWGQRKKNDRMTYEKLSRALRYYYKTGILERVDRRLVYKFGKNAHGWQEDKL
A digest of the protocol:
as §1

The next experiment addresses T12, ETV3 (Homo sapiens, UniProt P41162-2 1-143).
T12 sequence: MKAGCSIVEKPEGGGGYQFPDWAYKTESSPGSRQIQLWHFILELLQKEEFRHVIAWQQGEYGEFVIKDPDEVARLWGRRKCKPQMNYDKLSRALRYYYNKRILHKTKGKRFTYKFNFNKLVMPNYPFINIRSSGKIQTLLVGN
A digest of the protocol: as §1

Another experiment deals with ETV6 (Homo sapiens, UniProt P41212 1-452). A digest of the protocol: as §1
Sequence of ETV6 (P41212 whole entry): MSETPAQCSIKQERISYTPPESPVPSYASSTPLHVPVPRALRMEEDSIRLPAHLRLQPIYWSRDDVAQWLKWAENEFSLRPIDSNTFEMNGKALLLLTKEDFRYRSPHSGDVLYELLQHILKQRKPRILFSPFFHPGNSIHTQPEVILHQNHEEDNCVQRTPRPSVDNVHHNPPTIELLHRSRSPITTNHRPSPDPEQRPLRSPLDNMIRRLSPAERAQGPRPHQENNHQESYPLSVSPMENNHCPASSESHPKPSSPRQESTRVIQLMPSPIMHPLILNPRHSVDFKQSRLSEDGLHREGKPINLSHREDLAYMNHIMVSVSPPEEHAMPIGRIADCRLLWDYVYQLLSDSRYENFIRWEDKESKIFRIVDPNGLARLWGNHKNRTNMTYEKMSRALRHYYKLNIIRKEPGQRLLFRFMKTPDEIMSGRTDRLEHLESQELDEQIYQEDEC

Sequence of SPIB (Q01892 whole entry): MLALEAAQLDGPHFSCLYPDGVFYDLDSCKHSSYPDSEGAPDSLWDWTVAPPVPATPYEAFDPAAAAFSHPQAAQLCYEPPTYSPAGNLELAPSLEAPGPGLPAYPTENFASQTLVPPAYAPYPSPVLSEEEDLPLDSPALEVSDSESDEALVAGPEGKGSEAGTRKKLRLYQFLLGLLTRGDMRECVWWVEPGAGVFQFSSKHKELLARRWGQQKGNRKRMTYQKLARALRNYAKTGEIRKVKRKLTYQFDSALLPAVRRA
Sequence of ELF4 (Q99607 whole entry): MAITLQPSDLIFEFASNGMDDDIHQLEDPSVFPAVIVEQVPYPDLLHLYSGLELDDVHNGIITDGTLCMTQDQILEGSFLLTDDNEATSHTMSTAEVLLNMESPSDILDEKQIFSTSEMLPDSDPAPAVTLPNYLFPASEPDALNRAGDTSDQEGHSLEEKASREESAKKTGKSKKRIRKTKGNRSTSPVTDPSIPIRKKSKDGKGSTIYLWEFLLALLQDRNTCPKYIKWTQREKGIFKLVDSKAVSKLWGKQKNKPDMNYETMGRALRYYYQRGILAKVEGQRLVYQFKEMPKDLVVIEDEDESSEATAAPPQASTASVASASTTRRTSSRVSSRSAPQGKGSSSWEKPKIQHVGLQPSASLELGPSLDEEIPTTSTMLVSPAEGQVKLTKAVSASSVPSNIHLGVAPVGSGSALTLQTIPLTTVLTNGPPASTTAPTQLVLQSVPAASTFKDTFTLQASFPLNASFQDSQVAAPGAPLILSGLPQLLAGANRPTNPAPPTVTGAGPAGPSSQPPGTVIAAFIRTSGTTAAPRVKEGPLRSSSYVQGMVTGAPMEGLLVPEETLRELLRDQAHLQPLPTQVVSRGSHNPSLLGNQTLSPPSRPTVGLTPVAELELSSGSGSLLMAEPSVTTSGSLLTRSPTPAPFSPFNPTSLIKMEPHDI
Sequence of ETV5 (P41161 whole entry): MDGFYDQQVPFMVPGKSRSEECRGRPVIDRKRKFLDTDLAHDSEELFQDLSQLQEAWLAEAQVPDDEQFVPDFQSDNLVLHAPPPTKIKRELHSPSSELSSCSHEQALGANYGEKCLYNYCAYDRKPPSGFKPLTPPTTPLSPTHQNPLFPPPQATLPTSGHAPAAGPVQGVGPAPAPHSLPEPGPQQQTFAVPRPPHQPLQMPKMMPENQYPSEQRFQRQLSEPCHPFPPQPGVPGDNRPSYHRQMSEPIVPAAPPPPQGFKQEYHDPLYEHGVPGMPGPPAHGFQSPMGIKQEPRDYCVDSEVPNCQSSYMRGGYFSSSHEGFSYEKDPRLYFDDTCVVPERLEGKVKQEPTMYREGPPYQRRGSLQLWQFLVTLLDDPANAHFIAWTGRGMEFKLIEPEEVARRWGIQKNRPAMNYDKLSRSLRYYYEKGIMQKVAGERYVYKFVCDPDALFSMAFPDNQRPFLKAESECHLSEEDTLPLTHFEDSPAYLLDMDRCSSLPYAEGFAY
Sequence of ETV1 (P50549 whole entry): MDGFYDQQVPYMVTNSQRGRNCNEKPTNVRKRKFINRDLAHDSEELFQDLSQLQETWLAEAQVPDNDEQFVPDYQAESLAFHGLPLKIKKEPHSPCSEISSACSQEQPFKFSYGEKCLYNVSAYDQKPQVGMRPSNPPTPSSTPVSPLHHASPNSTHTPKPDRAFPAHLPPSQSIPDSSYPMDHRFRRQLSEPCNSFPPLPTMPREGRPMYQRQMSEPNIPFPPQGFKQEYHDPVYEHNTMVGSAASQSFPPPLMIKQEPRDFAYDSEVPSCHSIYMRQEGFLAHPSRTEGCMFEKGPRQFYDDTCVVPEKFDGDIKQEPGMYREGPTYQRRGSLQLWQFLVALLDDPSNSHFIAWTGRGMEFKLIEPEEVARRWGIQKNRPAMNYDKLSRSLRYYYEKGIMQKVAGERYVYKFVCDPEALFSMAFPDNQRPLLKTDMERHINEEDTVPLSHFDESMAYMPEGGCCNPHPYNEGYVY
Sequence of ELF1 (P32519 whole entry): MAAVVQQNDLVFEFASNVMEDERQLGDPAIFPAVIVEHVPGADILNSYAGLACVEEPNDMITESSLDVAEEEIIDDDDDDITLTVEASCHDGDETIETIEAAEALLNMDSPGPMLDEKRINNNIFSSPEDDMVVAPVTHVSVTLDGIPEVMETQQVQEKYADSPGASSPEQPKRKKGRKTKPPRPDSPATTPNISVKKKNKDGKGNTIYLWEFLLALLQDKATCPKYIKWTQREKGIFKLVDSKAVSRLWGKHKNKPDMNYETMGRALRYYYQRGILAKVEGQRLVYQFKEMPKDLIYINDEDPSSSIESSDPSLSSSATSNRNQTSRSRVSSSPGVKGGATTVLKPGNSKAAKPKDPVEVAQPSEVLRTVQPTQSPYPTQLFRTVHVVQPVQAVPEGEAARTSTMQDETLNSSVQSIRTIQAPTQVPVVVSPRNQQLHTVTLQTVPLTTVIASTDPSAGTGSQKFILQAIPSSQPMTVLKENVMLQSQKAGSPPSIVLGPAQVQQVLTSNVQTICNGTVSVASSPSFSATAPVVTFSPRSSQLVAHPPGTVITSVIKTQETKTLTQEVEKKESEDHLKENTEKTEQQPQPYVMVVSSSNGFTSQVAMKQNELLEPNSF

Turning to CATGAC, the binding signal with FLI1 was 1.23 fold enrichment (6-mer frequency, TF over GST control); with ELK1 it was 1.18 fold enrichment (6-mer frequency, TF over GST control); in the experiment with GABPA it was 1.34 fold enrichment (6-mer frequency, TF over GST control); with ERG it was 1.14 fold enrichment (6-mer frequency, TF over GST control); with ELF1 it was 1.18 fold enrichment (6-mer frequency, TF over GST control); with EHF, 1.25 fold enrichment (6-mer frequency, TF over GST control). Besides, the binding signal is 1.28 fold enrichment (6-mer frequency, TF over GST control) in the experiment with SPI1; 1.16 fold enrichment (6-mer frequency, TF over GST control) with SPIB; 1.17 fold enrichment (6-mer frequency, TF over GST control) with ELK3; 1.17 fold enrichment (6-mer frequency, TF over GST control) with FEV; 1.24 fold enrichment (6-mer frequency, TF over GST control) in the experiment with ETV5; 1.28 fold enrichment (6-mer frequency, TF over GST control) in the experiment with ELF4. Moreover, the binding signal with ETV1 was 1.13 fold enrichment (6-mer frequency, TF over GST control); in the experiment with ERF it was 1.18 fold enrichment (6-mer frequency, TF over GST control); with ETV3L it was 1.13 fold enrichment (6-mer frequency, TF over GST control); with ETS2, 1.2 fold enrichment (6-mer frequency, TF over GST control); with ELF5, 1.12 fold enrichment (6-mer frequency, TF over GST control); with ETV3, 1.13 fold enrichment (6-mer frequency, TF over GST control). Also, the binding signal in the experiment with ETV6 was 1.18 fold enrichment (6-mer frequency, TF over GST control).
